L major viab = inhibitors of Leishmania major promastigote growth. Leishmania major promastigotes, resazurin fluorescence viability. inhibition, % at 10 µM. 9% of 200,000 active; in the data active = inhibition above about 50%;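 note: promastigotes grown with compound for 44 hours at 28 °C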
CHOP inh = CHOP inhibition in unfolded protein response; CHO-K1 CHOP-promoter luciferase, tunicamycin-induced, 15-18 h; inhibition, % at 10 µM; 3.8% of 220,000 active;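 active = compounds that reduced the stress-induced luciferase reporter signal by more than about 70% of percent inhibition, limit read from the data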;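 note: 0% = tunicamycin plus vehicle and 100% = wells without tunicamycin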
RAM network inh = blocks the yeast RAM network. S. cerevisiae dse1pr::URA3 reporter, 5-FOA growth OD615, 2 d; analog-sensitive cbk1-as2 kinase mutant strain. inhibition, % at 50 µM. 1.8% of 190,000 active. AID 868;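 active = inhibition above a set limit, 3 SD over mean compound inhibition, cut at about 8.4% in these data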;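 note: 0% = DMSO-only wells with no growth and 100% = 10 µM 1-NA-PP1 full growth; inhibition rescues growth on 5-FOA so higher OD means more RAM inhibition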
WT yeast gro inh = growth inhibition of WT yeast, mitochondrial fusion screen. mitochondrial fusion phenotypic screen, WT strain. inhibition, % at 10 µM. 2.1% of 190,000 active; in the data active = inhibition above about 58%; tested in S. cerevisiae
Numbers without * were called inactive. Rows were chosen to be rich in hits. Some 13% of all compounds tested hit in one or more screens of this group.

`Cc1cccc(C)c1NC(=O)NC1CC2CCC(C1)N2Cc1cccs1` (stereo unspecified) gave L major viab 0, CHOP inh 41, RAM network inh 1 and WT yeast gro inh 12.
`COCCNC(=O)C(=O)N/N=C/c1ccc(C(=O)OC)cc1` gave L major viab 0, CHOP inh -11, RAM network inh 0 and WT yeast gro inh 5.
`c1ccc(CN2CCOCCOCCOCCOCC2)cc1` gave CHOP inh -6.
`CC(C)C(NC(=O)c1ccccc1F)C(=O)NCCc1ccccn1` (stereo unspecified) gave L major viab -3, CHOP inh -2, RAM network inh -1 and WT yeast gro inh 8.
CC(C)NC(=S)N/N=C/c1ccc2c(c1)OCCO2 was read as L major viab -3, CHOP inh -20, RAM network inh 0 and WT yeast gro inh 22.
Screening OC(COCc1ccc2c(c1)OCO2)CN1CCN(Cc2ccccc2)CC1 (stereo unspecified) returned L major viab 89*, CHOP inh 13, RAM network inh 3 and WT yeast gro inh 39.
Fc1cccc(Cl)c1CSc1nnc(COc2cccc3cccnc23)o1 was read as L major viab 6, CHOP inh -14, RAM network inh 6 and WT yeast gro inh 5.
Screening O=S(=O)(c1cccc(-c2csc(-c3ccccc3)n2)c1)N1CCOCC1 returned L major viab 16, CHOP inh 48, RAM network inh 3 and WT yeast gro inh 25.
`N#CC1=C(N)C(C#N)(C#N)[C@H](c2ccoc2)[C@H]2CN(Cc3ccccc3)CC=C12` gave L major viab 56*, RAM network inh 0 and WT yeast gro inh 6.
`COCCOC(=O)/C(C#N)=C/c1cn(Cc2ccccc2)nc1-c1cccnc1` gave L major viab 2, CHOP inh 36, RAM network inh -1 and WT yeast gro inh 10.
For N#C/C(=C/c1cn(-c2ccccc2)nc1-c1cccc(OCc2ccc(F)cc2)c1)C(=O)NCCCn1ccnc1 the results were L major viab 100*, CHOP inh -45, RAM network inh 2 and WT yeast gro inh 50.
Cc1ccc(S(=O)(=O)N(C)C)cc1NC(=S)N1CCN(Cc2ccc3c(c2)OCO3)CC1 was read as L major viab 84*, CHOP inh 34, RAM network inh 3 and WT yeast gro inh -15.
CC1CN(c2nc(-c3ccccc3)nc3ccccc23)CC(C)O1 (stereo unspecified) was read as L major viab 12, CHOP inh 82*, RAM network inh 0 and WT yeast gro inh -6.
COc1ccc(C(CC(=O)NCC(OC)OC)NS(=O)(=O)c2ccc(Cl)cc2)cc1 (stereo unspecified) was read as L major viab -1, CHOP inh 9, RAM network inh 1 and WT yeast gro inh 0.
For Clc1ccc(OCCN2CCCCC2)cc1Cl the results were L major viab 79*, CHOP inh 7, RAM network inh 1 and WT yeast gro inh 23.
COc1ccc(Cl)cc1-c1nc(SCC(N)=O)n[nH]1 was read as CHOP inh 15.
COc1ccc(N2CCN(c3c(S(=O)(=O)c4ccccc4)cnc4ccc(OC)cc34)CC2)cc1 was read as L major viab 61*, CHOP inh 9, RAM network inh 1 and WT yeast gro inh 76*.
COc1ccc(CCCC(=O)NC2CCCCC2)cc1 was read as L major viab -3, CHOP inh 1 and RAM network inh 1.
Screening CN1CC=C2C(C#N)=C(N)C(C#N)(C#N)[C@H](c3ccoc3)[C@H]2C1 returned L major viab 8, CHOP inh -26, RAM network inh 2 and WT yeast gro inh 20.
Screening Cc1ccc(S(=O)(=O)N2CCN(C(=O)CSc3nc4ccccc4c(=O)[nH]3)CC2)cc1 returned L major viab -5, CHOP inh 48, RAM network inh 7 and WT yeast gro inh 6.
`COc1ccccc1OCCCCN1CCN(C(c2ccccc2)c2ccccc2)CC1` gave L major viab 93*, CHOP inh 86*, RAM network inh 2 and WT yeast gro inh 47.
O=C(N/N=C/c1cc(Br)ccc1O)Nc1ccccc1 was read as L major viab 12, CHOP inh 33, RAM network inh 1 and WT yeast gro inh 32.
O=C(O)c1ccc(N/N=C/c2cccc(F)c2)cc1 was read as L major viab 65*, CHOP inh 3, RAM network inh 0 and WT yeast gro inh -15.
Screening CCc1nc2ccccc2c(=O)n1NC(=O)c1c(O)c2cccc3c2n(c1=O)CCC3 returned L major viab -10, CHOP inh 95*, RAM network inh 3 and WT yeast gro inh 47.
COc1ccc(C(O)P(=O)(OC2CCCCC2)c2ccc(N(C)C)cc2)cc1OC (stereo unspecified) was read as L major viab 6, CHOP inh -12, RAM network inh 1 and WT yeast gro inh 1.
CCC1S/C(=N/N=C/c2ccco2)N(c2ccc(F)cc2)C1=O (stereo unspecified) was read as L major viab -7, CHOP inh -6, RAM network inh 5 and WT yeast gro inh -2.
For CCC1C/C(=C/c2ccco2)C(=O)/C(=C/c2ccco2)C1 (stereo unspecified) the results were L major viab 15, CHOP inh 86*, RAM network inh 4 and WT yeast gro inh -22.
For COCCn1c(C)cc(C(=O)COC(=O)c2ccc([N+](=O)[O-])o2)c1C the results were L major viab 75*, CHOP inh 12, RAM network inh 2 and WT yeast gro inh 34.
For CSc1ccc(C(=S)N2CCN(C(c3ccccc3)c3ccccc3)CC2)cc1 the results were L major viab 28, CHOP inh 36, RAM network inh 3 and WT yeast gro inh 19.
Screening O=C(CNC(=O)c1ccc2ccccc2c1)OCC(=O)N1CCN(S(=O)(=O)c2ccc3ccccc3c2)CC1 returned L major viab -9, CHOP inh 30, RAM network inh 7 and WT yeast gro inh -1.
`Cc1ccc2nc(-c3ccc(NC(=O)CN4CCN(c5ccccn5)CC4)cc3)sc2c1` gave CHOP inh 24.
CCC(C)C(=O)Nc1ccc(OC)cc1[N+](=O)[O-] (stereo unspecified) was read as L major viab 53*, CHOP inh 65, RAM network inh 0 and WT yeast gro inh 1.
CCCN(CCC)CCCNC(=S)Nc1ccc2nc3n(c(=O)c2c1)CCCCC3 was read as L major viab 61*, CHOP inh 30, RAM network inh 0 and WT yeast gro inh 7.
For CCCCS(=O)CC(COC)OC(=O)c1ccccc1 (stereo unspecified) the results were L major viab -4, CHOP inh 17, RAM network inh 0 and WT yeast gro inh 0.
Screening O=C(NC1CCCCC1)Sc1ccc(Cl)cc1 returned L major viab 64*, CHOP inh -8, RAM network inh -1 and WT yeast gro inh 6.
O=C(COC(=O)c1ccc([N+](=O)[O-])s1)NC(=O)NCc1ccccc1 was read as L major viab 93*, CHOP inh 0, RAM network inh 1 and WT yeast gro inh 10.
O=C(O)c1ccc(N/N=C/c2ccc(OC(=O)c3cccc(Cl)c3)cc2)cc1 was read as CHOP inh 79*.
For Cc1cc(C)c2c(n1)nn1c(NCCCN3CCOCC3)cc(C)nc21 the results were L major viab 1.
Screening COc1ccccc1C(O)(C(=O)NN(C)c1ccccc1)c1ccccc1OC returned L major viab -5, CHOP inh 8, RAM network inh 0 and WT yeast gro inh -10.

High-throughput results deposited in PubChem BioAssay by several laboratories.
